In PMC11006913:

Biological target: T1, PAX4 (Homo sapiens, UniProt O43316 9-242)
T1 sequence: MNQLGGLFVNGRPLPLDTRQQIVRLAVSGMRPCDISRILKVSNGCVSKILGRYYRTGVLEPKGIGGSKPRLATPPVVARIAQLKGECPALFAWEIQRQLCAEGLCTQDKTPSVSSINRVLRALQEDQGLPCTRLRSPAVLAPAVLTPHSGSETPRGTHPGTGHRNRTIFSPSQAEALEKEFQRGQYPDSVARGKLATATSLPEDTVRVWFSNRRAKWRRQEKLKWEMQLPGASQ
Test: PBM; 200 nM protein, PBS
Details: dsDNA, one strand shown

Sequence	binding signal
GATAATGA	11.4 upbm affinity estimate (log intensity, higher = more binding, comparable within an allelic series)
CGGGCTTC	8.97 upbm affinity estimate (log intensity, higher = more binding, comparable within an allelic series)

Biological target: HOXB6 (Homo sapiens, UniProt P17509 132-218, K202E)
Sequence (P17509 132-218 K202E): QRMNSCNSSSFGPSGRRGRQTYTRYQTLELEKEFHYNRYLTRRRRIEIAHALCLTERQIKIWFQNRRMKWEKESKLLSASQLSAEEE
Test: PBM; 200 nM protein, PBS
Details: dsDNA, one strand shown

Sequence	binding signal
TAATGACA	10 upbm affinity estimate (log intensity, higher = more binding, comparable within an allelic series)
CCAGGCAG	9.02 upbm affinity estimate (log intensity, higher = more binding, comparable within an allelic series)
ATTAATCA	9.98 upbm affinity estimate (log intensity, higher = more binding, comparable within an allelic series)
TAATGATA	10 upbm affinity estimate (log intensity, higher = more binding, comparable within an allelic series)
CCGGACCA	9.06 upbm affinity estimate (log intensity, higher = more binding, comparable within an allelic series)
CGCCGAAG	9.07 upbm affinity estimate (log intensity, higher = more binding, comparable within an allelic series)
CGGGGGTC	8.98 upbm affinity estimate (log intensity, higher = more binding, comparable within an allelic series)
GTGGGGGA	9.05 upbm affinity estimate (log intensity, higher = more binding, comparable within an allelic series)
ATAATGAC	9.89 upbm affinity estimate (log intensity, higher = more binding, comparable within an allelic series)

Biological target: ALX4 (Homo sapiens, UniProt Q9H161 200-286, Q225E)
Sequence (Q9H161 200-286 Q225E): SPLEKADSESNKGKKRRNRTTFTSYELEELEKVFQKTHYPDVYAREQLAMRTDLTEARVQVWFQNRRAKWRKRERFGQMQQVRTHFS
Test: PBM; 200 nM protein, PBS
Details: dsDNA, one strand shown

Sequence	binding signal
ATTAATCA	12.7 upbm affinity estimate (log intensity, higher = more binding, comparable within an allelic series)
GATAATGA	11.2 upbm affinity estimate (log intensity, higher = more binding, comparable within an allelic series)
CCCTTGCG	7.92 upbm affinity estimate (log intensity, higher = more binding, comparable within an allelic series)

Biological target: HOXA2 (Homo sapiens, UniProt O43364 129-215, R185T)
Sequence (O43364 129-215 R185T): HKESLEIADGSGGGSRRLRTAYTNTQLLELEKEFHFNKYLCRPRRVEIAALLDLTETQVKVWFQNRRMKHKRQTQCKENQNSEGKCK
Test: PBM; 200 nM protein, PBS
Details: dsDNA, one strand shown

Sequence	binding signal
TAATGACA	12.6 upbm affinity estimate (log intensity, higher = more binding, comparable within an allelic series)
CGCCGGGC	7.33 upbm affinity estimate (log intensity, higher = more binding, comparable within an allelic series)
CTGGCGGC	7.15 upbm affinity estimate (log intensity, higher = more binding, comparable within an allelic series)
ATTAATCA	12.6 upbm affinity estimate (log intensity, higher = more binding, comparable within an allelic series)
TAATGATA	12.2 upbm affinity estimate (log intensity, higher = more binding, comparable within an allelic series)
ACCGCCGG	7.21 upbm affinity estimate (log intensity, higher = more binding, comparable within an allelic series)
TTAATGAA	12 upbm affinity estimate (log intensity, higher = more binding, comparable within an allelic series)
CCTAATGA	12.7 upbm affinity estimate (log intensity, higher = more binding, comparable within an allelic series)
ATAATGAT	12.1 upbm affinity estimate (log intensity, higher = more binding, comparable within an allelic series)
GGTAATGA	12.1 upbm affinity estimate (log intensity, higher = more binding, comparable within an allelic series)
CATAATGA	12 upbm affinity estimate (log intensity, higher = more binding, comparable within an allelic series)
CATCATTA	12.5 upbm affinity estimate (log intensity, higher = more binding, comparable within an allelic series)
TATAATGA	12 upbm affinity estimate (log intensity, higher = more binding, comparable within an allelic series)
ATAATGAC	12.4 upbm affinity estimate (log intensity, higher = more binding, comparable within an allelic series)
GATAATGA	12.6 upbm affinity estimate (log intensity, higher = more binding, comparable within an allelic series)

Biological target: HOXA4 (Homo sapiens, UniProt Q00056 201-287, R217L)
Sequence (Q00056 201-287 R217L): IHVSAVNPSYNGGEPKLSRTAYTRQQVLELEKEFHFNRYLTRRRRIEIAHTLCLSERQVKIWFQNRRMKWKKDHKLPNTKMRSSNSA
Test: PBM; 200 nM protein, PBS
Details: dsDNA, one strand shown

Sequence	binding signal
TAATGACA	12.2 upbm affinity estimate (log intensity, higher = more binding, comparable within an allelic series)
CGCCGGGC	9.76 upbm affinity estimate (log intensity, higher = more binding, comparable within an allelic series)
CTGGCGGC	9.74 upbm affinity estimate (log intensity, higher = more binding, comparable within an allelic series)
ACCTCTCG	9.73 upbm affinity estimate (log intensity, higher = more binding, comparable within an allelic series)
CCAGGCAG	9.88 upbm affinity estimate (log intensity, higher = more binding, comparable within an allelic series)
ATTAATCA	12.1 upbm affinity estimate (log intensity, higher = more binding, comparable within an allelic series)
TAATGATA	12.2 upbm affinity estimate (log intensity, higher = more binding, comparable within an allelic series)
ACCGCCGG	9.58 upbm affinity estimate (log intensity, higher = more binding, comparable within an allelic series)
TTAATGAA	12.2 upbm affinity estimate (log intensity, higher = more binding, comparable within an allelic series)
ATCATTAC	12 upbm affinity estimate (log intensity, higher = more binding, comparable within an allelic series)
CCTAATGA	11.7 upbm affinity estimate (log intensity, higher = more binding, comparable within an allelic series)
ATAATGAT	12.2 upbm affinity estimate (log intensity, higher = more binding, comparable within an allelic series)
GGTAATGA	11.9 upbm affinity estimate (log intensity, higher = more binding, comparable within an allelic series)
CATAATGA	11.9 upbm affinity estimate (log intensity, higher = more binding, comparable within an allelic series)
CATCATTA	12.3 upbm affinity estimate (log intensity, higher = more binding, comparable within an allelic series)
ACCCGTGG	9.76 upbm affinity estimate (log intensity, higher = more binding, comparable within an allelic series)
TATAATGA	11.9 upbm affinity estimate (log intensity, higher = more binding, comparable within an allelic series)
ATAATGAC	12.1 upbm affinity estimate (log intensity, higher = more binding, comparable within an allelic series)
CGGCGGTC	9.69 upbm affinity estimate (log intensity, higher = more binding, comparable within an allelic series)
GATAATGA	12.3 upbm affinity estimate (log intensity, higher = more binding, comparable within an allelic series)
GGCCCCCA	9.68 upbm affinity estimate (log intensity, higher = more binding, comparable within an allelic series)
CGGGCTTC	9.66 upbm affinity estimate (log intensity, higher = more binding, comparable within an allelic series)
CCCTTGCG	9.77 upbm affinity estimate (log intensity, higher = more binding, comparable within an allelic series)
CAGGCCCC	9.56 upbm affinity estimate (log intensity, higher = more binding, comparable within an allelic series)
ATTCATTA	12.1 upbm affinity estimate (log intensity, higher = more binding, comparable within an allelic series)

Biological target: HOXB4 (Homo sapiens, UniProt P17483 148-234, V174I)
Sequence (P17483 148-234 V174I): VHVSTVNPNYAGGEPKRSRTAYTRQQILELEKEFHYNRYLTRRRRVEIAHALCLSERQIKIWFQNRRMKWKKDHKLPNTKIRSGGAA
Test: PBM; 200 nM protein, PBS
Details: dsDNA, one strand shown

Sequence	binding signal
TAATGACA	13.7 upbm affinity estimate (log intensity, higher = more binding, comparable within an allelic series)
CGCCGGGC	7.67 upbm affinity estimate (log intensity, higher = more binding, comparable within an allelic series)
CTGGCGGC	7.49 upbm affinity estimate (log intensity, higher = more binding, comparable within an allelic series)
ACCTCTCG	7.48 upbm affinity estimate (log intensity, higher = more binding, comparable within an allelic series)
CCAGGCAG	7.62 upbm affinity estimate (log intensity, higher = more binding, comparable within an allelic series)
TCCCAGGA	7.66 upbm affinity estimate (log intensity, higher = more binding, comparable within an allelic series)
ATTAATCA	13.9 upbm affinity estimate (log intensity, higher = more binding, comparable within an allelic series)
TAATGATA	14.1 upbm affinity estimate (log intensity, higher = more binding, comparable within an allelic series)
ACCGCCGG	7.62 upbm affinity estimate (log intensity, higher = more binding, comparable within an allelic series)
AGGGGGGG	7.23 upbm affinity estimate (log intensity, higher = more binding, comparable within an allelic series)
TTAATGAA	13.7 upbm affinity estimate (log intensity, higher = more binding, comparable within an allelic series)
CCGGACCA	7.8 upbm affinity estimate (log intensity, higher = more binding, comparable within an allelic series)
ATCATTAC	13.8 upbm affinity estimate (log intensity, higher = more binding, comparable within an allelic series)
CGCCGAAG	7.65 upbm affinity estimate (log intensity, higher = more binding, comparable within an allelic series)
CCTAATGA	13.6 upbm affinity estimate (log intensity, higher = more binding, comparable within an allelic series)
CGTGGCGC	7.68 upbm affinity estimate (log intensity, higher = more binding, comparable within an allelic series)
CGGGGGTC	7.45 upbm affinity estimate (log intensity, higher = more binding, comparable within an allelic series)
CAGACCCC	7.7 upbm affinity estimate (log intensity, higher = more binding, comparable within an allelic series)
ATAATGAT	13.8 upbm affinity estimate (log intensity, higher = more binding, comparable within an allelic series)
GGTAATGA	13.6 upbm affinity estimate (log intensity, higher = more binding, comparable within an allelic series)

Sequence	binding signal
CATAATGA	13.5 upbm affinity estimate (log intensity, higher = more binding, comparable within an allelic series)
GTGGGGGA	7.59 upbm affinity estimate (log intensity, higher = more binding, comparable within an allelic series)
CATCATTA	14 upbm affinity estimate (log intensity, higher = more binding, comparable within an allelic series)
ACCCGTGG	7.53 upbm affinity estimate (log intensity, higher = more binding, comparable within an allelic series)
ATTTGAAC	9.93 upbm affinity estimate (log intensity, higher = more binding, comparable within an allelic series)
TATAATGA	13.5 upbm affinity estimate (log intensity, higher = more binding, comparable within an allelic series)
ATAATGAC	13.6 upbm affinity estimate (log intensity, higher = more binding, comparable within an allelic series)
CGGCGGTC	7.32 upbm affinity estimate (log intensity, higher = more binding, comparable within an allelic series)
CCTACCGC	7.56 upbm affinity estimate (log intensity, higher = more binding, comparable within an allelic series)
GATAATGA	13.7 upbm affinity estimate (log intensity, higher = more binding, comparable within an allelic series)
GGCCCCCA	7.77 upbm affinity estimate (log intensity, higher = more binding, comparable within an allelic series)
CGGCAGAG	7.51 upbm affinity estimate (log intensity, higher = more binding, comparable within an allelic series)
TATTTAAA	11.2 upbm affinity estimate (log intensity, higher = more binding, comparable within an allelic series)
CGGGCTTC	7.19 upbm affinity estimate (log intensity, higher = more binding, comparable within an allelic series)
ACCGTGGG	7.68 upbm affinity estimate (log intensity, higher = more binding, comparable within an allelic series)
ACCGTGCC	7.71 upbm affinity estimate (log intensity, higher = more binding, comparable within an allelic series)
CCCTTGCG	7.32 upbm affinity estimate (log intensity, higher = more binding, comparable within an allelic series)
CAGGCCCC	7.6 upbm affinity estimate (log intensity, higher = more binding, comparable within an allelic series)
ATTCATTA	13.7 upbm affinity estimate (log intensity, higher = more binding, comparable within an allelic series)
CGAGGCAC	7.43 upbm affinity estimate (log intensity, higher = more binding, comparable within an allelic series)
